# Experimental data as given in PubChem BioAssay AID624483 (NMMLSC, 2012).
# The whole screen tested about 360,000 compounds, of which about 11,000 (3.1%) were called active. Another 2% or so got no clear call; they are omitted. The sample holds actives, similar compounds and a random draw of the others, so the mix is not that of the screen. Rule as the data show it: active = fluorescence intensity above about 16000; inconclusive = no clear call, values can overlap the other calls; inactive = below that.
# Assay: compound fluorescence in toxin protease inhibitor counterscreen, primary screen, artefact control for toxin protease inhibitor project, biochemical, multiplex microsphere, HTS (AID 624483)
# Conditions: compound autofluorescence counterscreen, microsphere flow cytometry; hits give high values
row,Compound,fluorescence intensity
1,COc1ccc(C)cc1NC(=O)NCc1ccccn1,2130 (inactive)
2,Cc1cccc(CCNS(=O)(=O)c2ccc3c(c2)NC(=O)CO3)c1,6090 (inactive)
3,C=CCn1c(C)cc(C2=NNC(=NCC)SC2)c1C,2100 (inactive)
4,O=S(=O)(NCc1cccnc1)c1ccc(Cl)nc1,2520 (inactive)
5,O=C(NNc1cc(Cl)ccc1Cl)c1cccnc1Cl,4240 (inactive)
6,CC1=C(C(=O)Nc2ccc(Cl)cc2)C(c2ccco2)NC(=O)N1 (stereo not drawn),21000 (active)
7,CCCOn1c(-n2nc(C)cc2C)nc2ccccc2c1=O,23500 (active)
8,Cc1ccn2c(=O)nc(SCC(=O)NCc3ccc(F)cc3)nc2c1,16300 (active)
9,Cc1ccccc1CSc1nnc(-c2ccccn2)n1N,16200 (active)
10,CN(Cc1ccccc1)C(=O)COc1ccccc1,2850 (inactive)
11,CC(C)(C)C(=O)NC(NC(=S)Nc1ccc(S(N)(=O)=O)cc1)C(Cl)(Cl)Cl (stereo not drawn),1960 (inactive)
12,CCOC(=O)C1(CCc2ccccc2)CCN(Cc2ccco2)CC1,2080 (inactive)
13,CCN(CC)CCNc1nc(-c2ccc(OC(F)F)cc2)c(C)s1,4700 (inactive)
14,CCC(=O)N(Cc1ccccc1)c1ccccn1,20800 (active)
15,CCC(C(=O)N1CCN(S(=O)(=O)c2sc(C(=O)O)c(C)c2C(=O)O)CC1)c1ccccc1 (stereo not drawn),9090 (inactive)
16,CC(C)(O)C#Cc1ccc(CNC[C@H]2O[C@@H](n3cnc4c(=O)[nH]c(N)nc43)[C@H](O)[C@@H]2O)s1,6310 (inactive)
17,COc1ccc(S(=O)(=O)NC(=O)C2(C)CCN2C(=O)COc2ccc(Cl)cc2)cc1 (stereo not drawn),3840 (inactive)
18,C=CCNC(=O)c1cc2nc(C3CC3)cc(C(F)F)n2n1,17500 (active)
19,CCOC(=O)C1=CCC2C(=O)N(Cc3ccccc3)C(=O)C12 (stereo not drawn),4910 (inactive)
20,COc1cc(Cn2c3ccc(NC(=O)CC(C)c4ccccc4)cc3c(=O)n2C)ccc1F (stereo not drawn),3950 (inactive)
21,O=C(COc1ccc(Br)cc1)OCC(=O)c1ccc[nH]1,3140 (inactive)
22,Cc1onc(-c2c(Cl)cccc2Cl)c1C(=O)c1c[nH]c(C(=O)NC2CC2)c1,23200 (active)
23,O=C(CSc1nnc(-c2ccncc2)n1-c1ccc(Cl)cc1)Nc1ccc(C(=O)O)cc1,3940 (inactive)
24,CN(C)CCNC(=O)Nc1cccc(Cl)c1Cl,2400 (inactive)

row,Compound,fluorescence intensity
1,Cn1c(SCc2ccc(F)cc2)nnc1-c1ccncc1,4260 (inactive)
2,Cc1cc(NC(=O)c2cnn3cccnc23)n(-c2ccccc2)n1,19500 (active)
3,Cc1noc(C)c1C(=O)Nc1ccccn1,22800 (active)
4,CCCn1nc2cc(C(=O)NCc3ccccc3)ccc2c1OCC,4050 (inactive)
5,Fc1cccc(Cc2c(-c3ccc(Cl)cc3)nc3ccc(Cl)cn23)c1,8180 (inactive)
6,CCCCc1nnc(NC(=O)CSc2nc(N)cc(=O)[nH]2)s1,4560 (inactive)
7,CCOC(=O)C1CCCN(C(=O)c2ccc(N(C)C)cc2)CC1 (stereo not drawn),2830 (inactive)
8,CCS(=O)(=O)c1ccc2oc(SCC(=O)N3c4ccccc4CC3C)nc2c1 (stereo not drawn),8960 (inactive)
9,CC1(C2CC2)NC(=O)N(CC(=O)N2CCN(c3ccccc3F)CC2)C1=O (stereo not drawn),2860 (inactive)
10,CCOc1ccc(S(=O)(=O)n2ccnc2)c2ccccc12,5760 (inactive)
11,Cc1cc(C)cc(NC(=O)CN2C(=O)c3ccccc3C2=O)c1,4110 (inactive)
12,Cc1ccccc1N1CCN(CC(=O)NCc2ccc(Cl)cc2)CC1,4200 (inactive)
13,CCCSc1nsc(N)n1,17300 (active)
14,O=C1NC[C@H](CCCCN2C[C@H](Cc3ccccc3)N(Cc3ccccc3)C(=O)C2=O)N(CCc2ccc(O)cc2)C1=O,4050 (inactive)
15,O=c1cc(-c2ccccc2)nc(N2CCCCC2)[nH]1,6120 (inactive)
16,CN1CCN(c2ccncc2S(=O)(=O)N2CCCC2)CC1,3800 (inactive)
17,O=C(O)Cc1ccc(NC(=O)c2cccs2)cc1,19700 (active)
18,NC(Cc1ccccc1)c1csc(Nc2cc(Oc3ccccc3)ncn2)n1 (stereo not drawn),3760 (inactive)
19,Cc1ccnc2nc(C(=O)Nc3nnc(-c4ccccc4)o3)nn12,4840 (inactive)
20,COc1ccc(OCC(=O)NCCc2ccc(S(N)(=O)=O)cc2)cc1,19600 (active)
21,O=C(OCC#CCSc1nnc(-c2ccncc2)o1)c1sc2ccccc2c1Cl,2840 (inactive)
22,O=C(O)c1ccc(NC(=O)c2cccs2)cc1,23200 (active)
23,COc1cc(/C=C/C(=O)OCC(=O)NCCCc2ccccc2)ccc1O,5380 (inactive)
24,COc1ccc(S(=O)(=O)N2CCCC2)c(C)c1C,16000 (inactive)

row,Compound,fluorescence intensity
1,COC(=O)c1sccc1N/N=C(\C)c1ccc(F)c(Cl)c1,22300 (active)
2,CCOC(=O)N1CCC(NC(=O)CCc2cn(C)c3ccccc23)CC1,22900 (active)
3,Clc1ccc(CSc2nnc3c(n2)[nH]c2ccccc23)cc1,3690 (inactive)
4,CCn1c2ccccc2c2cc(NC(=O)COC(=O)c3cc(S(=O)(=O)N4CCCCC4)ccc3Cl)ccc21,1830 (inactive)
5,COc1ccccc1NC(=O)CSc1nc2sc3c(c2c(=O)n1-c1ccccc1)CCN(C)C3,7290 (inactive)
6,CC(C)CC1C(=O)N(Cc2cn(Cc3ccco3)nn2)CCS(=O)(=O)N1Cc1ccc(-c2ccc(Cl)c(Cl)c2)cc1 (stereo not drawn),3840 (inactive)
7,N/C(=N\OC(=O)CC1CCCCC1)c1ccccc1,2550 (inactive)
8,Cc1cc(Br)cn2c(Cc3ccccc3C(F)(F)F)c(-c3ccc(Cl)cc3)nc12,5850 (inactive)
9,Cc1ccc(CNC(=O)c2cc(-c3ccccc3C)n(CC3CC(c4cccc([N+](=O)[O-])c4)=NO3)n2)cc1 (stereo not drawn),4220 (inactive)
10,CC(=O)N1CCN(CC(c2ccccc2)c2ccccc2)CC1,3040 (inactive)
11,Cc1ccc(S(=O)(=O)NCC(=O)N(CC(=O)NC(C)(C)C)Cc2cccs2)cc1,23500 (active)
12,CCCCSc1nnc(-c2ccc(C)cc2)o1,11000 (inactive)
13,COc1ccc(NC(=O)NNC(=O)COc2cc(C)c(Cl)c(C)c2)c(OC)c1,4710 (inactive)
14,O=C(N1CCCC1)C12CC3CC(C1)CC(C(=O)N1CCCC1)(C3)C2,2410 (inactive)
15,Cc1ncc([N+](=O)[O-])n1CCOC(=O)c1ccc(Br)cc1,4830 (inactive)
16,COc1ccc2oc(N)nc2c1,2890 (inactive)
17,COc1ccc(-c2cc(C(=O)N3CCN(Cc4ccc5c(c4)OCO5)CC3)on2)cc1OC,5740 (inactive)
18,CC(C)c1cccc(C(C)C)c1Nc1cn[nH]c1,6170 (inactive)
19,COc1ccc(C(=O)NCc2nnc(SCCOc3ccccc3)n2C)cc1,5100 (inactive)
20,CC1CC(C)CN(CC(=O)N2c3ccccc3CCc3ccccc32)C1 (stereo not drawn),17600 (active)
21,O=C1[C@@H](c2ccccc2)[C@@H](c2ccccc2)N1c1cccnc1,3340 (inactive)
22,O=C(Nc1ccc(S(=O)(=O)N2CCOCC2)cc1)c1ccc2ncsc2c1,4800 (inactive)
23,CCOC(=O)N1CCN(C(=O)COc2ccc3oc4c(c3c2)CCCC4)CC1,4590 (inactive)
24,CCC/C(O)=C1\C(=O)CC(C)(C)CC1=Nc1ccccc1OC,2780 (inactive)

row,Compound,fluorescence intensity
1,COC(=O)c1ccc(CSc2nc3cc(Cl)ccc3o2)cc1,22300 (active)
2,CC1=C(C(=O)N(C(C)C)C(C)C)CC(CC(=O)NCCCCc2ccccc2)C(=O)N1CCC1=CCCCC1 (stereo not drawn),5390 (inactive)
3,CCN1C(=O)[C@H]2[C@@H](c3ccc(C(F)(F)F)cc3)N[C@]3(CCCN(Cc4ccc(Br)cc4)C3=O)[C@H]2C1=O,3620 (inactive)
4,CC(C)(C)N1C(=O)c2c(C(=O)OCc3ccccc3)[nH]c(-c3ccccc3)c2C1=O,5800 (inactive)
5,CCOC(=O)C1C(c2ccc(OC)c(OC)c2)c2c([nH][nH]c2=O)CC1(C)O (stereo not drawn),4630 (inactive)
6,CN(CC(=O)Nc1c(Cl)cccc1Cl)C(=O)CNC(=O)C1CCCCC1,4800 (inactive)
7,c1cc(-c2ccc3[nH]ccc3c2)n2ccnc2c1,3500 (inactive)
8,N=C1c2ccccc2-c2ccccc21,3590 (inactive)
9,Nc1ccccc1Sc1cc(Cl)nnc1Cl,3840 (inactive)
10,O=C(CCC(=O)Nc1ccccc1)N/N=C/c1ccccc1F,2560 (inactive)
11,CC(=NCC1CCCO1)c1c(O)[nH]c(=O)[nH]c1=O (stereo not drawn),2530 (inactive)
12,COc1ccc(NC(C)=O)cc1NC(=O)CN1CCN(C2c3ccccc3-c3ccccc32)CC1,4260 (inactive)
13,CN(c1cccc(NC(=O)Nc2ccc(Cl)cc2)c1)S(C)(=O)=O,16900 (active)
14,CCCNC(=O)c1cc2c(c(-c3cccc(-c4ccc(C#N)cc4)c3)n1)[C@@H](CCO)N(C(=O)CC)C2,4490 (inactive)
15,O=C(CC1CCCCC1)NCc1ccccc1,3670 (inactive)
16,COc1ccc(CCN2C(=O)c3[nH]nc(-c4ccccc4O)c3C2c2ccc(C)cc2)cc1OC (stereo not drawn),17800 (active)
17,O=C(CSc1nnc2scc(-c3ccc(F)cc3)n12)NCc1ccco1,7830 (inactive)
18,Nc1nc2c(ncn2[C@@H]2O[C@H](CNCc3ccc(OCCCN4CCOCC4)cc3)[C@@H](O)[C@H]2O)c(=O)[nH]1,6030 (inactive)
19,CC(=O)c1cccc(NC(=S)N2CCCC2)c1,4420 (inactive)
20,O=C(COC(=O)c1ccc(F)c(S(=O)(=O)N2CCOCC2)c1)NCc1ccc2c(c1)OCO2,3750 (inactive)
21,O=C(OCc1cn(-c2ccc(Cl)c(Cl)c2)nn1)c1ccccc1Cl,23100 (active)
